Screening results: PubChem, National Center for Advancing Translational Sciences (NCATS)
HEK293 viab: reduces viability of HEK-293 SNCA reporter cells | HEK-293-SNCA-luc viability, GF-AFC fluorescence, 24 h | Potency, µM (highest dose often 57.1 µM), inactives show top-dose activity change, negative = cytotoxicity, usual class: cytotoxic | 150,000 compounds, 0.12% hits | AID 1671193;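 note: potency is the fitted concentration of half-maximal effect; 0% = DMSO-treated cells and -100% = medium-only wells without cells; nearly all actives have a fitted effect of over 30% in size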
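HEK-293-SNCA-luc cells (1500/well) plated 24 h, then exposed 24 h to a dilution series; GF-AFC added 30 min at 37C, fluorescence 405/540 nm; normalised to medium-only and DMSO wells, Hill fit.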
IP6K1 inh: IP6K1 kinase inhibition; IP6K1 kinase, ADP-Glo luminescence, 2 h; active compounds read low; activity change, % (series mostly up to about 58 µM); 140,000 compounds, 0.81% hits; AID 1645851; in the data active = activity change below about -25%
Target sequence (Q92551 whole entry, looked up): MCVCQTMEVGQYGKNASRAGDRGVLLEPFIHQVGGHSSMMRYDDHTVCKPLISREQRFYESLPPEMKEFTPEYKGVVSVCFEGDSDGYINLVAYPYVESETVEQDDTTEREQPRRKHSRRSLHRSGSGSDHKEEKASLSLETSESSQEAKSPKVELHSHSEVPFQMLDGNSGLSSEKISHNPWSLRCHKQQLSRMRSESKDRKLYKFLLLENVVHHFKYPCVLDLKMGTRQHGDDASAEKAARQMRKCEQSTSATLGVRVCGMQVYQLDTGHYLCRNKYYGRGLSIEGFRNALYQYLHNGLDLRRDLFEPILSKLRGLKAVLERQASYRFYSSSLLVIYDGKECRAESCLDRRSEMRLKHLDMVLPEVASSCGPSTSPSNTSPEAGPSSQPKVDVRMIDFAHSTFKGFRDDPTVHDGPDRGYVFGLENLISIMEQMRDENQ
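ADP-Glo luminescence measures ADP made by human IP6K1 during a 2 h RT reaction with ATP/IP6 (mix at 1.3 mM/130 uM); top library doses 57.5 and 19.1 uM final.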
SNCA expr inh: SNCA gene expression inhibition; HEK-293 SNCA-luciferase knock-in, luminescence, 24 h; Potency, µM (series often up to 57.2 µM), inactives show at the highest dose activity change, negative = inhibition, hits mostly inhibitors; 140,000 compounds, 0.17% hits;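 note: potency is the fitted concentration of half-maximal effect; plate controls were DMSO cells for no effect and cell-free wells for full effect; nearly all actives have a fitted effect of over 45% in size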
GPT2 inh: GPT2 alanine aminotransferase inhibition. Q8TD30. Recombinant GPT2, coupled pyruvate oxidase/HRP Amplex Red fluorescence. Potency, µM (highest dose often 57.7 µM), inactives show at the top dose activity change, negative = inhibition, actives largely listed as inhibitors. 100,000 compounds, 0.25% hits; note: potency is the fitted concentration of half-maximal effect; nearly all actives have a fitted effect of over 60% in size
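Fluorescence read-out: pyruvate from GPT2 turnover coupled to pyruvate oxidase, HRP and Amplex Red (0.2mM ThPP, 0.2U/mL PO and HRP, 50uM Amplex final). Substrates 250uM a-KG, 2mM L-alanine; enzyme 10ng/uL; 30 min RT.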
IP6K1 conf: confirmation of human IP6K1 inhibitors | shares compounds with IP6K1 inh | recombinant IP6K1 kinase, ADP-Glo luminescence, 2 h | Potency, µM (titrated, usually from 49 µM), for inactives: at the top dose activity change, negative = inhibition, hits mostly inhibitors | 1,200 compounds, 13% hits | AID 1645852; note: potency is the fitted concentration of half-maximal effect; nearly all actives have a fitted effect of over 65% in size
Numbers without * were called inactive; i = inactive; ? = inconclusive; nt = no result given; [ ] = dose if it differs, or a comment. Rows were chosen to be rich in hits. Some 0.9% of all compounds tested hit in one or more screens of this group. Unless noted, calls come from the whole dose curve; as a rule, active = well fitted curve in the direction sought with a large enough effect; inconclusive = small, poorly fitted or top-dose-only effect, or another doubt; inactive = no such curve, though single readings can be large; an effect the other way counts as inactive or inconclusive. Unless noted, % is set by controls: 0 for no effect and ±100 for the full control effect.

SMILES	HEK293 viab	IP6K1 inh	SNCA expr inh	GPT2 inh	IP6K1 conf
N[C@@H](Cc1cc(I)c(O)c(I)c1)C(=O)O	-13%[23.9 µM]	-62*	6%[25.6 µM]	?	-20%
Cc1cc(CS(=O)(=O)c2ccccc2)cc(OCc2ccc(CN3CCC[C@@H]3CO)cc2)c1	-25%	-41*	nt	?	9%
FC(F)(F)c1ccccc1-c1nc(NCc2cccs2)c2ccccc2n1	-7%	nt	-22%	nt	-3%
CCc1nnc(NS(=O)(=O)c2ccc(NC(=S)NC(=O)/C=C/c3ccc(F)cc3)cc2)s1	-6%	-29*	nt	i	21µM*
O=C(c1ccccc1F)N1CCCC(C(=O)N2CCCC(c3nc4ccncc4[nH]3)C2)C1 (centres undefined)	-13%	-11	-15%	i	nt
FC(F)(F)c1ccccc1-c1nc(NCc2cccnc2)c2ccccc2n1	-22%	nt	-8%	nt	nt
CCNc1cc(N2CCC(CCC(=O)NCC3CC3)CC2)ncn1	12%	20	?	i	nt
O=C(CNC(=O)c1ccc(-c2cccc(C(F)(F)F)c2)cc1)NCCCc1ccccc1	7%[12.5 µM]	6	5%	-1%	nt
COc1ccc(-c2cn(C)c(=O)n3cc(COc4ccc(Cl)cc4)nc23)cn1	-16%[87.6 µM]	-20	22%[87.6 µM]	2%[88.5 µM]	nt
COc1ccc(CNC(=O)CSc2ncc3c(n2)-c2cc(Cl)ccc2N(Cc2ccccc2)S3(=O)=O)cc1OC	1%	-8	-7%	nt	nt
c1cn(-c2ccc(-c3nc(C4CCOC4)no3)cc2)cn1 (centres undefined)	-6%	-28*	10%	i[11.5 µM]	-14%
COc1ccc(Br)cc1[C@@H]1Nc2ccc(C(=O)O)cc2[C@@H]2C=CC[C@@H]21	-5%	-40*	-22%	nt	?
Cc1cccc(NC(=O)Cn2c(N3CCc4ccccc4C3)nc(C)cc2=O)c1	-25%	10	?	i	nt
CNC(=O)c1cc(C2CC2)nc2c1c(C1CCN(C(=O)c3ccccc3C)CC1)nn2C	nt	-8	nt	nt	nt
NC(=O)Cc1c[nH]c2ncc(-c3ccc(F)cc3)cc12	6%[87.6 µM]	-29*	10%[87.6 µM]	i	?
CC(C)CC(NC(=O)OCc1ccccc1)C(=O)NC(CC(C)C)C(=O)NC(CCC(=O)O)C(=O)Nc1ccc2ccccc2c1 (centres undefined)	-19%	-8	nt	3%	nt
Cc1ccc(C(=O)Oc2cc(-c3ccc4c(c3)OCO4)cc(=O)c3c(C)oc(C)c23)cc1	?	-54*	?	nt	?
COCCNc1nc(-c2ccccc2C(F)(F)F)nc2ccccc12	-20%	nt	-1%	nt	nt
CCN(CC1CCN(C2CCN(C)CC2)CC1)C(=O)c1ccc(-c2ccccc2)cc1	2%	-4	-11%	-12%	nt
CN(C)c1ccc(C2CC(c3c(O)n(C4CCCCC4)c(=O)[nH]c3=O)=Nc3ccccc3S2)cc1 (centres undefined)	4%	-32*	-14%	nt	16%
Cc1ccc(CS(=O)(=O)c2ncc(Cl)c(C(=O)Nc3nc4ccc(C)cc4s3)n2)cc1	4%	-13	-12%	nt	nt
CC(C)c1ccc(OCc2cc(=O)n3c(-c4ccccc4)csc3n2)cc1	-14%	-31*	32%	nt	-7%
O=C(Cc1cccc(Cl)c1)N1CCN(c2ccc3nnc(C4CC4)n3n2)CC1	nt	23	nt	nt	nt
CCCC(=O)OCOC(=O)C1=C(C)NC(C)=C(C(=O)OC)C1c1cccc(Cl)c1Cl (centres undefined)	12%[23.9 µM]	7	-22%[25.6 µM]	-7%	-6%
COc1ccc(NC(=O)c2cccc3c2CCN3C(=O)Nc2ccc(F)cc2)cc1	-10%	-16	37%	i	nt
SMILES	HEK293 viab	IP6K1 inh	SNCA expr inh	GPT2 inh	IP6K1 conf
CCOC(=O)C1CCCN(C(=O)c2ccc3c(c2)sc2nc(-c4ccc(C)cc4C)cn23)C1 (centres undefined)	-12%	-3	33%	nt	nt
Cc1ccccc1CNC(=O)c1sc2ncnc(N(C)C3CCCCC3)c2c1C	-5%	-28*	3%	nt	-17%
Cc1ccc(-n2ncc(C(=O)N3CCN(c4ccc(Cl)cc4)CC3)c2C2CCN(C(=O)OC(C)(C)C)CC2)c(C)c1	-1%	-35*	-9%	nt	10%
C=CCN1CCc2c(cc(O)c(O)c2Cl)C(c2ccccc2)C1 (centres undefined)	-25%	nt	1%	?	nt
O=C(CN1C(=O)COc2ccc(S(=O)(=O)NC3CCCC3)cc21)Nc1ccc(Cl)cc1F	-30%	-28*	10%	nt	13%
Cn1c(=O)c2[nH]c(-c3ccc(S(=O)(=O)O)cc3)nc2n(C)c1=O	0%	nt	-10%	-7%	9%
CC(=O)Oc1c(-c2ccc(NC(=O)c3ccco3)cc2)c(-c2cccc(C)c2)nn1-c1cccc(F)c1	-2%	30	-21%	?	nt
Cc1ccc2c(c1)N(C(=O)N1CCC(C(=O)NCCC3=CCCCC3)CC1)CC(C)O2 (centres undefined)	4%	-39*	-5%	nt	-11%
O=S(=O)(c1ccccc1)N1CC(c2nc(-c3ccncc3)no2)C1	0%	9	9%	i	nt
COc1ccc(-c2nc(-c3c(C)noc3C)cc3[nH]c(C)cc23)cn1	-16%[87.6 µM]	-31*	48%[87.6 µM]	?	?
O=C(NCCc1ccc(F)cc1)C(=O)NCC(c1cccs1)S(=O)(=O)c1ccccc1 (centres undefined)	-17%	-30*	22%	nt	-3%
CCOc1cccc(-c2nc3ccccc3c(=O)o2)c1	8%	-29*	94%	nt	?
CN(c1cc(=O)c2ccnc(-c3ccc(F)c(Cl)c3)c2o1)C1CCOCC1	-1%[87.6 µM]	-1	-12%[87.6 µM]	5%[88.5 µM]	nt
CCc1ccc(C(=O)Nc2cc(CN3CCN(C)CC3)cc(C(F)(F)F)c2)cc1C#Cc1cnc2ccnn2c1	?	-39*	24µM*	?	?
C[S+](=O)([O-])NCc1nnc2n1C(C(=O)NCc1ccccc1F)CC2 (centres undefined)	12%	-28*	1%	i	-2%
CC(C)C(=O)Nc1cccc(NC2=NS(=O)(=O)c3ccccc32)c1	-1%	18	2%	nt	nt
N#Cc1ccc2ncnc(NCCc3ccccc3)c2c1	-4%	-45*	nt	-21%	10µM*
CN1C(C)(C)CCCC1(C)C	30%[23.9 µM]	-35*	9%[25.6 µM]	-1%	-2%
COc1ccc(OC)c(CN2CCC3OCCN(Cc4ccccc4)C(=O)C3C2)c1 (centres undefined)	-7%[87.6 µM]	-5	24%[87.6 µM]	-20%[88.5 µM]	nt
CCn1c2ccccc2c2cc(CN3CCN(Cc4ccccc4C)CC3)ccc21	0%	-28*	10%	nt	5%
C[S+](=O)([O-])NCc1nnc2n1C(C(=O)NCc1ccccc1)CC2 (centres undefined)	0%[12.5 µM]	11	-3%[87.6 µM]	-20%[88.5 µM]	nt
Cc1ccc(CC(=O)NCc2nc(-c3ccccc3)no2)cc1	10%	-27*	14%	nt	-15%
COc1cccc(CNC(=O)C2CCCN2Cc2ccc(-c3cccc(OC)c3)cc2)c1 (centres undefined)	-14%	-9	16%	-4%	nt
COc1ccc(OC)c(CN2CCNc3cc(-c4ccnc(C)c4)ncc3C2)c1	-20%[87.6 µM]	-27*	45%[87.6 µM]	-8%[88.5 µM]	3%
